High-throughput results: PubChem BioAssay, National Center for Advancing Translational Sciences (NCATS)
Luciferase inh: Photinus pyralis luciferase inhibition; AID 1347043; purified P. pyralis luciferase, luminescence, biochemical; hit rate 2.5% among 76,000; Potency, µM (titrated, usually from 115 µM), actives largely listed as inhibitors; P08659; active means well fitted curve in the direction sought with a large enough effect; inconclusive means small, poorly fitted or top-dose-only effect, or another doubt; inactive means no such curve, though single readings can be large; an effect the other way counts as inactive or inconclusive; further: nearly all actives have a fitted effect of over 65% in size
Target sequence (P08659 whole entry, looked up): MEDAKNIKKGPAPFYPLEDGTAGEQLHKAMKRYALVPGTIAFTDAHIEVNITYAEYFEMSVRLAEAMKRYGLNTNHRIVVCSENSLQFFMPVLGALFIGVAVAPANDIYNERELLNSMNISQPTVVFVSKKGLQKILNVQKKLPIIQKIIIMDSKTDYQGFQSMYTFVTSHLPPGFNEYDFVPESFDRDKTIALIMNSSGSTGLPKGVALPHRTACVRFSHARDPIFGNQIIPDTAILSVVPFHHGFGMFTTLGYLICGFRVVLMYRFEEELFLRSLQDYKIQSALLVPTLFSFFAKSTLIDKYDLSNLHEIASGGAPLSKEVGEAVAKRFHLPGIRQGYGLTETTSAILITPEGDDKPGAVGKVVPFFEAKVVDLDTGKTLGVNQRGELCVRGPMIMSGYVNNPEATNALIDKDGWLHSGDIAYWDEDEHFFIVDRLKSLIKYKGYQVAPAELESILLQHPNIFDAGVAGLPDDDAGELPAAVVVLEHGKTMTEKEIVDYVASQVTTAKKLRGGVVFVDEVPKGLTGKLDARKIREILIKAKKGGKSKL
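Inhibitors were tested against purified firefly luciferase in a biochemical, low-substrate format (both substrates at 10uM) and luminescence measured with a CCD imager.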
3T3 cytotox: NIH 3T3 cell cytotoxicity. AID 1345082. hit rate 4.3% among 94,000. Potency, µM (titrated, usually from 96.7 µM), hits mostly inhibitors. NIH 3T3 viability, CellTiter-Glo ATP luminescence, 48-72 h; active means well fitted curve in the direction sought with a large enough effect; inconclusive means small, poorly fitted or top-dose-only effect, or another doubt; inactive means no such curve, though single readings can be large; an effect the other way counts as inactive or inconclusive; further: nearly all actives have a fitted effect of over 55% in size
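ATP-dependent luminescence (CellTiter-Glo) served as the viability signal for NIH 3T3 cells treated with compound for 48 or 72 hr at 37 °C.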
HEK cytotox: cytotoxic compounds in HEK 293 cells; hit rate 6.6% among 94,000; Potency, µM (series often up to 115 µM), most hits filed as inhibitors; HEK 293 viability, ATP luminescence (CellTiter-Glo), 48-72 h; active means well fitted curve in the direction sought with a large enough effect; inconclusive means small, poorly fitted or top-dose-only effect, or another doubt; inactive means no such curve, though single readings can be large; an effect the other way counts as inactive or inconclusive; further: nearly all actives have a fitted effect of over 60% in size
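CellTiter-Glo luminescence (cellular ATP) was read after 48 or 72 hr of compound exposure at 37 degree Celsius. Cells were HEK 293 plated at 250 cells/well.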
NPR1 antag: antagonists of human natriuretic peptide receptor Npr1. hit rate 1.6% among 76,000. Potency, µM (top dose mostly 46.3 µM), actives largely listed as inhibitors. AID 1347048. HEK293 hNpr1 GloSensor cGMP, ANP-stimulated luminescence. P16066; further: nearly all actives have a fitted effect of over 60% in size
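HEK293 cells stably expressing human Npr1 and cGMP GloSensor pGS-40F, loaded 2 h with 2% GloSensor reagent, given compound 30 min at room temperature. Luminescence read before and 20 min after 0.1 nM hNppA.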
NPR1 antag cnf: confirmation of human Npr1 natriuretic peptide receptor antagonists. shares compounds with NPR1 antag. HEK293 hNpr1 cGMP GloSensor luminescence, ANP-stimulated. Potency, µM (series often up to 57.6 µM), usual class: inhibitors. hit rate 76% among 1,400; further: nearly all actives have a fitted effect of over 70% in size
Npr2 selectivity: antagonizes human Npr2, subtype selectivity check; shares compounds with NPR1 antag; HEK293 hNpr2 GloSensor cGMP luminescence, CNP-stimulated; Potency, µM (top dose mostly 57.6 µM), actives largely listed as inhibitors; hit rate 67% among 1,400; AID 1347046; further: nearly all actives have a fitted effect of over 70% in size
FLuc counter: FLuc enzyme inhibition, Npr1 counter-screen. Potency, µM (top dose mostly 57.6 µM), most hits filed as inhibitors. purified FLuc enzyme, luminescence, Km substrate. shares compounds with NPR1 antag. hit rate 0.7% among 1,400; active means well fitted curve in the direction sought with a large enough effect; inconclusive means small, poorly fitted or top-dose-only effect, or another doubt; inactive means no such curve, though single readings can be large; an effect the other way counts as inactive or inconclusive
GloSensor cGMP: counter-screen for Npr1 antagonists: GloSensor control cell line; shares compounds with NPR1 antag; HEK293 GloSensor cGMP, SNP-stimulated, luminescence; Potency, µM (series often up to 57.6 µM), most hits filed as inhibitors; hit rate 69% among 1,400; AID 1347051; further: nearly all actives have a fitted effect of over 70% in size
Hits are given with their value; – = inactive; ? = inconclusive; · = no result given. Most compounds without a hit are left out; they make up all but 11% or so of the library. Unless noted, the call rests on the fitted dose curve.

SMILES	Luciferase inh	3T3 cytotox	HEK cytotox	NPR1 antag	NPR1 antag cnf	Npr2 selectivity	FLuc counter	GloSensor cGMP
COc1ccc(-n2nc(C)c([C@H]3C=C[C@@H](OC(=O)N[C@H](C)c4ccccc4)C3)c2C)cc1	–	?	14µM	11µM	9.9µM	13µM	–	8.9µM
COc1ccccc1CCC(=O)N1CCC2(CC1)N=C(c1cccc(Br)c1)NO2	–	?	?	–	?	?	–	–
COCCN(C)C(=O)c1cn2cc(-c3cccc(Cl)c3)n(CC3CC3)c(=O)c2n1	–	?	–	–	·	·	·	·
CCOc1cccc(NC(=O)c2cc(-c3ccc(C(F)(F)F)cc3)nc3c2cnn3C)c1	·	?	–	·	·	·	·	·
Cc1ccc(C(=O)N2CCC3(CC2)CC(=O)Nc2ccccc2O3)cc1	·	–	?	·	24µM	24µM	–	15µM
COc1ccc([S+](=O)([O-])N2CCC3(CC2)OCCN(c2ccc(F)cc2)C3=O)cc1	–	?	?	?	31µM	?	–	31µM
CC1=C[C@@H](CNC(=O)C(C)C)[C@H](C(C)C)C[C@H]1Cc1nc2ncccc2[nH]1	–	?	–	–	·	·	·	·
CC1=C[C@@H](CNC(=O)CCCC(=O)O)[C@H](C(C)C)C[C@H]1Cc1nc2ccc(C)cc2[nH]1	–	–	–	–	·	·	·	·
CC1Oc2ccc(NC(=O)c3ccccc3Cl)cc2CN(Cc2ccc3c(c2)OCO3)C1=O (centres undefined)	–	?	?	–	·	·	·	·
O=C(NCc1ccc(F)cc1)c1c(-c2ccccc2)cc(=O)n2c1CCCC2	·	?	–	·	·	·	·	·
COc1ccc(C(=O)N2CCC3(CC2)CC(=O)Nc2ccccc2O3)cc1	–	–	–	13µM	22µM	22µM	–	22µM
COc1cc(-c2cc(C)c3c(OC)ccc(OC)c3n2)cc2c1OCCNC2	–	20µM	?	?	?	?	–	–
COc1ccc(CN[C@H]2[C@H](O)[C@H](O)C[C@@H]2c2ccccc2)cc1	–	–	?	–	·	·	·	·
COc1ccc(CCCN2C(=O)O[C@@H]3CN(c4cc(OC)ncn4)C[C@@H]32)cc1	–	?	?	12.6µM	24.3µM	21.7µM	–	21.7µM
COc1cccc([S+](=O)([O-])N2CCC3(CC2)C(=O)Nc2ccccc23)c1	–	?	?	13µM	20µM	20µM	–	16µM
COc1cccc(NC(=O)c2cnc3c(c2)N(C(=O)Cc2ccc(C(C)C)cc2)CCC3)c1	–	?	22.4µM	11.2µM	19.3µM	19.3µM	–	17.2µM
CC1(C)[C@H](Cc2cc(CN3CCN(c4ccccc4)CC3)on2)C[C@@H]1NC(=O)NCc1ccccc1	–	?	25.1µM	11.2µM	21.7µM	?	–	17.2µM
COc1ccc(-c2nccn3cc(C(=O)NCc4ccc(OC)c(OC)c4)nc23)cc1	–	–	?	13µM	19µM	15µM	–	–
Cc1ccc(NC(=O)C2CCN(c3cc(C(F)(F)F)ncn3)CC2)cc1Cl	–	17.8µM	?	10µM	12.2µM	19.3µM	–	12.2µM
O=C(NCc1ccc2c(c1)OCO2)c1nc(-c2cccc(C(F)(F)F)c2)c2ccccn12	–	–	?	?	–	–	–	–
CN1C(=O)C(CC(=O)N2CCN(Cc3cccc(Cl)c3)CC2)=C2CCCCC21 (centres undefined)	–	–	?	–	·	·	·	·
CCc1noc(CC2CCOC3(CCN(S(=O)(=O)c4ccc(C(C)C)cc4)CC3)C2)n1 (centres undefined)	–	?	?	10µM	17µM	19µM	–	12µM
COc1cccc(C(=O)N2CCC(Oc3ncccc3C(=O)N3CCCCC3)C2)c1OC (centres undefined)	–	–	–	–	·	·	·	·
O=C(CCC1CCN(C(=O)c2ccccc2F)CC1)NCCCc1ccccc1	–	–	?	–	·	·	·	·
CC1(C)[C@H](Cc2cc(CN3CCN(c4ccccc4)CC3)on2)C[C@@H]1NC(=O)Nc1ccc(F)cc1	–	?	?	12.6µM	19.3µM	21.7µM	–	19.3µM
SMILES	Luciferase inh	3T3 cytotox	HEK cytotox	NPR1 antag	NPR1 antag cnf	Npr2 selectivity	FLuc counter	GloSensor cGMP
COc1ccc(-c2ccc(C(=O)N3CCC(NC(=O)c4ccc(F)cc4)C3)cc2)nn1 (centres undefined)	·	–	–	·	·	·	·	·
O=C(NC1CCN(C(=O)c2ccc(-c3cncnc3)cc2)CC1)c1ccccc1Cl	·	–	–	·	·	·	·	·
CN1C[C@@H](NC(=O)Nc2ccc(Cl)cc2)C[C@H]1c1nc(-c2ccc(F)cc2)no1	–	?	32µM	32µM	13µM	20µM	–	13µM
N#Cc1cccc(NC(=O)O[C@@H]2CO[C@H]3[C@@H]2OC[C@@H]3Nc2nccc(-c3cccc(F)c3)n2)c1	–	22µM	10µM	11µM	19µM	19µM	–	19µM
Cc1cccc(NC(=O)Cn2c(N(C)Cc3ccccc3)nc(C)cc2=O)c1	–	?	?	20µM	21.7µM	21.7µM	–	21.7µM
COCCn1cc2c3c(cccc31)CN(C(=O)CCCc1ccccc1)CC2	–	?	?	–	·	·	·	·
COc1ccc(NC(=O)c2ccc3c(c2)N(C)C2CCCN2C3=O)cc1OC (centres undefined)	–	–	?	–	·	·	·	·
O=C(Cn1ccn2nc(-c3ccc(F)cc3)c(CO)c2c1=O)Nc1ccc(Cl)cc1F	–	–	–	–	·	·	·	·
Cc1ccccc1CN1Cc2nc(NCc3cccc(F)c3)ccc2OCC1=O	–	79.4µM	?	?	39.6µM	35.3µM	–	39.6µM
CCOC(=O)[C@H]1[C@@H](O)C(=O)N(Cc2ccccc2)C12CCN(C(=O)C(C)C)CC2	·	?	–	·	·	·	·	·
Cc1cccc(OCC(=O)NCCn2ccn3nc(-c4ccc(C)cc4C)cc3c2=O)c1	?	?	?	–	·	·	·	·
O=C(Nc1ccc(F)cc1)C1CCN(c2cc(C(F)(F)F)ncn2)CC1	–	–	–	?	21.7µM	?	–	24.3µM
CC1(C(=O)Nc2ccncc2)CCCc2cnc(Nc3ccccc3)nc21 (centres undefined)	–	?	?	–	·	·	·	·
CCc1cccc(NC(=O)Cn2c(N(C)Cc3ccccc3)nc(C)cc2=O)c1	–	?	?	8.91µM	10.9µM	12.2µM	–	9.68µM
COc1ccc(-c2nc(-c3ccccc3)nc3c2CN(C(=O)C2CC2)CC3)cc1	–	?	?	–	·	·	·	·
CC(=O)NCC1CCCN(Cc2ccc(-c3ccccc3C#N)o2)C1 (centres undefined)	–	–	–	–	?	?	–	–
CCc1noc(CC2CCOC3(CCN(S(=O)(=O)c4ccc(F)c(F)c4)CC3)C2)n1 (centres undefined)	–	?	79µM	10µM	22µM	?	–	?
CC(C)(C)CC(=O)N[C@H]1C[C@@H](Cc2cc(COc3ccccc3)on2)C1(C)C	–	?	?	14.1µM	12.5µM	15.7µM	–	14µM
O=C(NC1CCCC1)N1CCCC(C(=O)N2CCC(c3nc4ncccc4[nH]3)CC2)C1 (centres undefined)	·	–	–	·	·	·	·	·
